Most compounds without a hit are left out; they make up all but 2.3% or so of the library.
Mcl1 Noxa PPI = Mcl-1/Noxa interaction inhibition | TR-FRET Mcl-1/Noxa peptide binding, 2 h | inhibition, % at 21.7 µM | hit rate 1.5% among 220,000;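 active = compounds that cut the protein-peptide binding signal by more than 50% relative to plate controls in a single-dose test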;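 also: His-tagged Mcl-1 with rhodamine Noxa BH3 peptide and terbium anti-His antibody; 0% = Mcl-1 plus Noxa peptide wells and 100% = peptide-only wells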
GLD-1 RNA inh = GLD-1-TGE RNA interaction inhibition (C. elegans) | Q17339 | purified GLD-1 + fluorescein TGE RNA, fluorescence polarization | inhibition, % at 5.96 µM | hit rate 0.44% among 320,000 | AID 2280;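 active = percent inhibition above a per-plate cutoff, the plate mean of test compounds plus 3 SD, cut at about 30% in these data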;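 also: 0% = DMSO wells with GLD-1 and probe and 100% = wells lacking GLD-1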
Mcl1-Bid inh = Mcl-1/Bid interaction inhibition; Q07820; TR-FRET Mcl-1/Bid-Dy647 peptide binding, 1536-well; inhibition, % at 21.7 µM; hit rate 0.97% among 220,000; AID 1021;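 active = compounds that cut the binding signal by more than half at the single screening dose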;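 also: His-tagged Mcl-1 with europium anti-His antibody binding Bid BH3 peptide; 0% = Mcl-1 plus peptide wells and 100% = peptide-only wells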
BCLXL inh = inhibitors of human Bcl-xL | Q07817 | GST-Bcl-xL / FITC-Bim BH3 peptide fluorescence polarization | inhibition, % at 10.9 µM | hit rate 0.7% among 320,000 | AID 2129;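 active = inhibition above the mean of all tested compounds plus 3 SD, cutoff set per campaign, cut at about 30% in these data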;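 also: 0% = DMSO wells and 100% = unlabeled Bim-BH3 peptide competitor; inhibitors lower millipolarization by displacing the labeled peptide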
Target sequence (Q07817 whole entry, looked up): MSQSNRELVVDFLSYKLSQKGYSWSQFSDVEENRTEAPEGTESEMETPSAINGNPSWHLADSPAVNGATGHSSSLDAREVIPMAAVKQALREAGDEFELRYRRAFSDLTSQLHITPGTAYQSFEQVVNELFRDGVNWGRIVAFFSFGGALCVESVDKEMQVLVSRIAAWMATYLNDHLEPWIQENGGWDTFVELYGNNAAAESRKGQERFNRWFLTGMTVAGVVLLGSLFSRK
Bim-Mcl-1 = inhibitors of Bim-Mcl-1 interaction, human. Q07820. Bead-based flow cytometry, Bim peptide-Mcl-1 binding. inhibition, % at 10 µM. hit rate 0.1% among 190,000; in the data active = inhibition above about 40%;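 also: 0% = no compound tracer wells and 100% = peptide blocker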
MCL1 BIM primary = disrupts human MCL1 binding to BIM-BH3 peptide | Q07820 | GST-MCL1 / FITC-Bim-BH3 fluorescence polarization | inhibition, % at 10.9 µM | hit rate 0.68% among 320,000 | AID 2057;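 active = inhibition above the mean inhibition of all tested compounds plus 3 SD, set per campaign, cut at about 40% in these data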;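 also: 0% = DMSO wells and 100% = unlabeled Bim-BH3 peptide control; higher means more loss of mP so more displacement of Bim peptide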
* = called active by the depositor; · = not tested or not shown; ! = repeats disagree.

SMILES | Mcl1 Noxa PPI | GLD-1 RNA inh | Mcl1-Bid inh | BCLXL inh | Bim-Mcl-1 | MCL1 BIM primary
Cc1ccc(OCC(=O)Nc2ccc(N3CCCC3)cc2)cc1C | 81* | -1 | -7 | 5 | 1 | 9
O=C1C2C3C=CC(CC3)C2C(=O)N1c1ccc(F)cc1 (stereo unspecified) | · | -1 | · | 0 | · | 3
COC(=O)c1sc(S(=O)(=O)N2CCN(CCO)CC2)c(C(=O)OC)c1C | 0 | 3 | -12 | -2 | 0 | 3
COc1cc2c(cc1OC)CN(c1ccc3ccccc3n1)CC2 | · | -10 | · | -5 | · | -7
N=c1c(C(=O)NCc2ccco2)cc2c(=O)n3ccccc3nc2n1CCc1ccccc1 | 68* | 12 | 11 | 32* | 13 | 20
COc1ccc(C(=O)C[n+]2ccc(-c3nnc4n3CCCCC4)cc2)cc1 | 76* | 1 | -46 | 3 | · | 13
COc1ccc(CCNC(=O)Cn2nnc(-c3ccc(N4CCOCC4)cc3)n2)cc1OC | -1 | 3 | -38 | 4 | 0 | -4
O=C(O)C1CN(c2nc(Cl)ccc2[N+](=O)[O-])C1 | 14 | 4 | -26 | 3 | 0 | 4
O=C(CSc1nnc(COc2ccccc2Cl)o1)NC(=O)NCc1ccco1 | 81* | 1 | -40 | 3 | · | 25
O=C(O)c1ccc(-n2c(/C=C/c3ccccc3)nc3ccccc3c2=O)cc1 | · | -5 | · | 30* | · | -1
S=c1[nH]nc(-c2ccccc2)n1/N=C/c1ccc(-c2ccccc2Cl)o1 | 64* | 6 | 34 | -22 | -3 | -11
CNC(=S)N(CCc1c(C)[nH]c2ccc(Cl)cc12)Cc1cc(OC)c(OC)c(OC)c1 | -17 | -22 | -13 | 6 | -2 | 9
COCCN(C(=O)CC1C(=O)NCCN1Cc1ccc(-c2ccccc2)cc1)C(C)C (stereo unspecified) | 10 | 9 | -6 | 12 | -4 | 5
CC1(OC(=O)C2CCCC2)C(=O)C=C2C=C3CCCN3C=C2C1=O (stereo unspecified) | · | 14 | · | 18 | · | 29
COc1ccc(C(=O)c2sc3nc(C)cc(-c4cccs4)c3c2N)cc1 | -22 | · | -43 | · | -2 | ·
COc1ccc(S(=O)(=O)Nc2ccc(O)c3ccccc23)cc1 | 66* | 11 | -7 | 12 | -10 | 9
Clc1ccc2c(c1)C1OCCC1C(c1ccco1)N2 (stereo unspecified) | 15 | 27 | -20 | 32* | 2 | 31
CC1CCCCN1S(=O)(=O)c1ccc(C(=O)Nc2nnc(-c3ccco3)o2)cc1 (stereo unspecified) | · | 4 | · | 6 | · | 7
C=CCNC(=O)Nc1ccc(OCC)cc1 | 8 | 2 | -1 | 2 | 0 | 5
CCCc1nc2oc3ccccc3c(=O)c2c(=O)n1-c1ccc(C)cc1 | 2 | -1 | 7 | 4 | · | 0
Cc1cc2cc(NC(=O)c3ccco3)ccc2[nH]1 | 9 | -4 | -17 | 5 | -2 | 4
CCN1CCN(Cc2c(O)ccc3c2O/C(=C\c2ccc(C)cc2)C3=O)CC1 | 6 | -1 | -5 | 40* | 0 | 29
O=C(CC1CCCC1)Nc1cc(S(=O)(=O)N2CCOCC2)ccc1O | · | 1 | · | 5 | · | -1
COC(=O)C1=C(C)N(Cc2ccccc2)C(=NCC(C)C)N[C@H]1c1ccccc1 | · | 31* | · | 44* | · | 31
COc1ccc(C(c2c(O)cc(C)oc2=O)c2c(O)cc(C)oc2=O)cc1 | 76* | 4 | 20 | -3 | 0 | -3
SMILES | Mcl1 Noxa PPI | GLD-1 RNA inh | Mcl1-Bid inh | BCLXL inh | Bim-Mcl-1 | MCL1 BIM primary
Cc1cccc(Nc2cc(C)c3c(O)cccc3n2)c1C | 53* | 4 | -5 | 3 | 0 | 1
Cc1ccc(S(=O)(=O)N(C)C)cc1NC(=O)CN1CCCC1 | · | 12 | · | -3 | · | -19
CCn1c(SCc2cc(=O)[nH]c3ccccc23)nnc1C1CC1 | 5 | 4 | 17 | 3 | -5 | 9
COc1ccc(C(=O)O/N=C(/c2cccs2)C(C)(C)C)cc1 | 0 | 138* | -6 | 6 | · | 7
Cc1c(/C=N/Nc2ccc(F)cc2)c(O)n(C)c(=O)c1C#N | 60* | -6 | -32 | 7 | 0 | 8
Clc1ccc(-c2ccccc2)cn1 | · | -2 | · | 9 | · | 11
COc1cccc(Nc2nc(NCC3CCCO3)c3ccccc3n2)c1 (stereo unspecified) | 41 | 2 | 92* | 1 | 2 | -4

Bioassay records: PubChem, several laboratories
